The values below come from publication PMC5540273 (PLoS ONE, 2017).

Among the test systems are CLK2; CLK3; CLK4; CSF1R-autoinhibited; CSF1R; CSK; CSNK1A1L; CSNK1A1; CSNK1D; CSNK1E.
Conditions in all cases: concentration: 1 μM,replicates: in singlicate; n = 1
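Further: KINOMEscan kinase panel screen.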

Take `Cn1ccc2ncnc(Oc3ccc(NC(=O)Nc4cnn(C(C)(C)C)c4)c(Cl)c3)c21`: the “%Inh” value in the test with CLK2 is on record as 12%; with CLK3 it was 5%; in the test with CLK4, 9%; in the test with CSF1R-autoinhibited it was 28%; with CSF1R, 99.9%; with CSK it was 0%. Moreover, the “%Inh” value is 0% in the test on CSNK1A1L, 0% with CSNK1A1, 0% in the test on CSNK1D and 2% with CSNK1E.

Regarding `N#Cc1cccc(C(=O)NC2CCN(c3ccnc(Nc4ccc(F)cc4)n3)C2)c1` (stereo not shown) [GSK1379708], the “%Inh” value came out at 0% in the test on CLK2; 0% in the test on CLK3; 1% in the test on CLK4; 2% in the test on CSF1R-autoinhibited; 1% with CSF1R; 24% in the test on CSK. For the same compound, the “%Inh” value in the test on CSNK1A1L was 1%; with CSNK1A1, 0%; in the test with CSNK1D it was 17%; in the test with CSNK1E, 1%.

Turning to `Cn1cc(-c2cccc3c(N)c(C(N)=O)nnc23)cn1`, the “%Inh” value with CLK2 worked out at 78%; in the test with CLK3, 20%; with CLK4 it was 75%; in the test on CSF1R-autoinhibited, 0%; with CSF1R, 0%; with CSK it was 19%. For the same compound, the “%Inh” value in the test on CSNK1A1L was determined as 21%; in the test on CSNK1A1, 72%; in the test on CSNK1D, 32%; in the test with CSNK1E, 25%.

For the compound `Cc1ccc(CC(=O)N2CCc3cc(-c4cn(C)c5ncnc(N)c45)ccc32)cc1` [GSK2634758], the “%Inh” value is listed as 0% with CLK2; 0% in the test on CLK3; 0% in the test on CLK4; 21% in the test with CSF1R-autoinhibited; 79% in the test with CSF1R; 100% in the test with CSK. Besides, the “%Inh” value in the test on CSNK1A1L was 14%; in the test with CSNK1A1 it was 0%; in the test with CSNK1D, 16%; with CSNK1E, 66%.

Take `CSc1nccc(-c2c(-c3ccc(F)cc3)ncn2CCCN2CCOCC2)n1.Cl` [SB-217146]: the “%Inh” value with CLK2 came to 0%; with CLK3 it was 0%; in the test on CLK4 it was 18%; in the test on CSF1R-autoinhibited it was 0%; in the test with CSF1R, 0%; in the test on CSK, 0%. Besides, the “%Inh” value with CSNK1A1L came out at 0%; in the test with CSNK1A1 it was 6%; with CSNK1D, 54%; in the test with CSNK1E, 10%.

For `COC(=O)c1cccc(NC(=O)NC2CCN(c3ccnc(Nc4cc(OC)c(OC)c(OC)c4)n3)C2)c1` (stereo not shown) [GSK1379767], the “%Inh” value in the test on CLK2 is 0%; in the test with CLK3 it was 0%; in the test with CLK4 it was 8%; in the test with CSF1R-autoinhibited, 34%; in the test on CSF1R, 26%; in the test on CSK, 0%. Besides, the “%Inh” value in the test on CSNK1A1L was found to be 0%; with CSNK1A1, 28%; in the test on CSNK1D it was 0%; in the test with CSNK1E, 13%.

With `Cn1ccc2ncnc(Oc3ccc(NC(=O)Nc4cccc(C(F)(F)F)c4)c(F)c3)c21`, the “%Inh” value in the test on CLK2 was 9%; in the test with CLK3, 4%; with CLK4 it was 0%; in the test on CSF1R-autoinhibited, 0%; in the test on CSF1R it was 99.9%; in the test on CSK, 0%. Also, the “%Inh” value in the test with CSNK1A1L turned out to be 0%; in the test with CSNK1A1, 39%; in the test with CSNK1D, 22%; in the test with CSNK1E, 13%.

On to `Nc1nccc(-c2ccc3c(N)n[nH]c3c2)n1` [GSK1034945], for which the “%Inh” value in the test on CLK2 is recorded as 88%; in the test with CLK3, 44%; with CLK4 it was 95.3%; in the test on CSF1R-autoinhibited it was 0%; with CSF1R, 0%; with CSK it was 0%. In addition, the “%Inh” value in the test on CSNK1A1L is listed as 5%; with CSNK1A1, 0%; with CSNK1D, 17%; in the test with CSNK1E, 29%.

In the case of `COc1ccc(Nc2nccc(N3CCC(NC(=O)c4cccc(C#N)c4)C3)n2)cc1` (stereo not shown) [GSK1379730], the “%Inh” value with CLK2 worked out at 0%; with CLK3, 5%; with CLK4 it was 21%; in the test on CSF1R-autoinhibited, 24%; with CSF1R, 0%; in the test with CSK, 0%. Further, the “%Inh” value in the test with CSNK1A1L stood at 11%; in the test on CSNK1A1 it was 0%; in the test with CSNK1D it was 29%; in the test with CSNK1E, 27%.

For `CCCC(=O)Nc1n[nH]c2ncccc12` [SB-601436], the “%Inh” value is 0% in the test on CLK2; 22% in the test on CLK3; 0% in the test on CLK4; 0% in the test on CSF1R-autoinhibited; 0% with CSF1R; 8% with CSK. Further, the “%Inh” value in the test with CSNK1A1L is listed as 4%; in the test with CSNK1A1, 0%; in the test on CSNK1D it was 0%; in the test on CSNK1E, 2%.

For `O=C(Nc1ccccc1)c1cccc(Oc2ccc3nccn3n2)c1`, the “%Inh” value came out at 20% with CLK2; 0% with CLK3; 0% with CLK4; 0% in the test with CSF1R-autoinhibited; 81% in the test with CSF1R; 0% with CSK. In addition, the “%Inh” value with CSNK1A1L, in the test with CSNK1A1, in the test with CSNK1D and with CSNK1E was 0% throughout.

On to `CC(=O)c1c(-c2ccncc2)[nH]c(-c2ccncc2)c1C` [GW493036], for which the “%Inh” value turned out to be 82% in the test with CLK2; 65% in the test with CLK3; 96.1% in the test with CLK4; 19% in the test with CSF1R-autoinhibited; 12% in the test on CSF1R; 8% in the test on CSK. Also, the “%Inh” value in the test on CSNK1A1L amounted to 79%; with CSNK1A1, 93.4%; in the test on CSNK1D it was 93.7%; in the test on CSNK1E it was 90%.

Turning to `CCOC(=O)N1CCC(n2cnc(-c3ccc(F)cc3)c2-c2ccnc(N)n2)CC1` [SB-219952], the “%Inh” value was 0% in the test on CLK2; 2% with CLK3; 2% in the test on CLK4; 22% in the test on CSF1R-autoinhibited; 70% with CSF1R; 11% with CSK. Also, the “%Inh” value with CSNK1A1L is listed as 74%; in the test with CSNK1A1 it was 97.8%; in the test with CSNK1D, 94.8%; with CSNK1E it was 99.7%.

For `Cn1ccc2ncnc(Oc3ccc(NC(=O)Nc4cncc(C(F)(F)F)c4)c(Cl)c3)c21`, the “%Inh” value with CLK2 was 7%; in the test on CLK3, 0%; in the test with CLK4 it was 7%; in the test on CSF1R-autoinhibited, 0%; in the test with CSF1R, 99.4%; in the test with CSK, 0%. The “%Inh” value with CSNK1A1L, in the test on CSNK1A1, with CSNK1D and in the test with CSNK1E was 0% each time.

As for `COC(=O)Nc1nc2cc(Oc3ccc(NC(=O)Nc4cc(C(F)(F)F)ccc4Cl)cc3)ccc2[nH]1.Cl` [GW697465], the “%Inh” value with CLK2 came to 0%; with CLK3, 13%; in the test with CLK4, 43%; in the test with CSF1R-autoinhibited, 47%; with CSF1R it was 99.6%; with CSK, 0%. The “%Inh” value with CSNK1A1L stood at 9%; in the test with CSNK1A1, 0%; in the test on CSNK1D, 69%; with CSNK1E, 39%.

Turning to `COc1cc(Nc2nccc(N3CCC(NC(=O)c4cccc(C#N)c4)C3)n2)cc(OC)c1OC` (stereo not shown) [GSK1379751], the “%Inh” value in the test on CLK2 is listed as 0%; in the test with CLK3, 0%; in the test with CLK4, 0%; with CSF1R-autoinhibited it was 14%; in the test with CSF1R, 28%; in the test on CSK, 0%. In addition, the “%Inh” value in the test with CSNK1A1L came out at 0%; in the test on CSNK1A1, 0%; with CSNK1D, 0%; in the test on CSNK1E it was 8%.
